Among the test systems are NCI-H23 lung; NCI-H226 lung; NCI-H322M lung; HOP-62 NSCLC; NCI-H460 lung; HOP-92 NSCLC; NCI-H522 lung; A549/ATCC NSCLC; 786-0 renal; COLO 205 colon.
What all share (experiment): NCI-60 one-dose screen, 48 h (100 = growth as untreated, 0 = no growth, -100 = all killed)
Holding throughout (details): 10 µM unless noted

Each structure is given as a SMILES string. Compounds without any hit were thinned out: in the full panel of roughly 83,000, 20% have a hit.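 In brief: 96-well plates, 48 h treatment, single concentration, percent growth endpoint.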 Unmarked numbers belong to inactive results. Calls of active or inactive are those of the source. The calls were made as follows: active = growth percent below 10; inactive = the rest.

As to `CCN(C(=O)CN1CCN(c2cc3c(cc2F)c(=O)c(C(=O)O)cn3C2CC2)CC1)c1nc(-c2ccc(OC)cc2)cs1`, the growth in the assay with NCI-H23 lung is 66%; with NCI-H226 lung, 85.8%; with NCI-H322M lung it was 38.8%; in the assay on HOP-62 NSCLC, 80.9%; in the assay with NCI-H460 lung it was -2.51% (active); in the assay on HOP-92 NSCLC it was 40%. The growth was 49% in the assay with NCI-H522 lung, 11.4% with A549/ATCC NSCLC, 102% with 786-0 renal and 63.7% in the assay on COLO 205 colon.

Turning to `Cc1cc(N/N=C/c2nc(-c3ccc(Cl)cc3)oc2C)c2cc(Cl)ccc2n1`, the growth is 111% in the assay on NCI-H23 lung; 98.4% in the assay on NCI-H226 lung; 79.1% with NCI-H322M lung; 103% in the assay with HOP-62 NSCLC; -62.5% (active) in the assay with NCI-H460 lung; 69.5% in the assay on HOP-92 NSCLC. Further, the growth is -1.87% (active) with NCI-H522 lung, 21.9% with A549/ATCC NSCLC, -39.8% (active) with 786-0 renal and 83.7% in the assay on COLO 205 colon.

Take `NC1=CSC2=N/C(=C\c3ccc(Cl)cc3)C(=O)N12`: the growth in the assay on NCI-H23 lung was 72.6%; in the assay on NCI-H226 lung it was 80.3%; with NCI-H322M lung, 95.7%; in the assay with HOP-62 NSCLC it was 83.5%; in the assay on NCI-H460 lung, 62.1%; in the assay on HOP-92 NSCLC, 69.5%. In addition, the growth in the assay on NCI-H522 lung is 33.8%; in the assay with A549/ATCC NSCLC it was 74.2%; with 786-0 renal, 81.4%; in the assay with COLO 205 colon, 90%.

For `Cc1cccc(NC(=O)c2sc3nc4c(cc3c2N)C(=O)CCC4)c1`, the growth is 53.1% in the assay on NCI-H23 lung; 56.6% in the assay with NCI-H226 lung; 37.2% with NCI-H322M lung; 42.9% in the assay with HOP-62 NSCLC; 6.09% (active) in the assay on NCI-H460 lung; 64.5% in the assay on HOP-92 NSCLC. Also, the growth with NCI-H522 lung is 11.7%; with A549/ATCC NSCLC it was 31.4%; with 786-0 renal, 31.3%; in the assay with COLO 205 colon, 3% (active).

For `COc1cc(-c2c3c(nc4c2c(C)nn4-c2ccccc2)-c2ccccc2C(=O)C3=O)cc(OC)c1OC`, the growth was 76.6% with NCI-H23 lung; 99.7% in the assay on NCI-H226 lung; 104% in the assay on NCI-H322M lung; 107% with HOP-62 NSCLC; 77.4% with NCI-H460 lung; 83.7% in the assay with HOP-92 NSCLC. Moreover, the growth in the assay on NCI-H522 lung is 84.4%; with A549/ATCC NSCLC, 80.6%; in the assay with 786-0 renal it was 97.8%; in the assay with COLO 205 colon, 69.7%.

On to `CC1=C(NCCN2CCCC2)C(=O)c2c(OCc3ccc(C(F)(F)F)cc3)cccc2C1=O`, for which the growth was 90.2% in the assay with NCI-H23 lung; 91.3% in the assay on NCI-H226 lung; 91% in the assay on NCI-H322M lung; 86.9% in the assay on HOP-62 NSCLC; 68.9% in the assay on NCI-H460 lung; 32.5% with HOP-92 NSCLC. Further, the growth in the assay on NCI-H522 lung is 100%; with A549/ATCC NSCLC, 85%; with 786-0 renal, 67%; in the assay with COLO 205 colon, 82.4%.

Take `O=C1/C(=C/c2ccc(Cl)c(Cl)c2)CN(C(=O)CCN2CCC(=NO)CC2)C/C1=C\c1ccc(Cl)c(Cl)c1`: the growth with NCI-H23 lung is -73.4% (active); in the assay on NCI-H226 lung, -40.6% (active); with NCI-H322M lung, -78.7% (active); with HOP-62 NSCLC, -88.2% (active); with NCI-H460 lung, -66% (active); in the assay with HOP-92 NSCLC, -53.2% (active). Moreover, the growth in the assay with NCI-H522 lung is -90.4% (active); in the assay with A549/ATCC NSCLC it was -34.6% (active); with 786-0 renal, -79.6% (active); in the assay on COLO 205 colon it was -84.6% (active).

`CCCCCCCCCCCCCCCC(=O)OCC1OC(n2cnc3c(=S)nc(N)[nH]c32)C(OC(=O)CCCCCCCCCCCCCCC)C1OC(=O)CCCCCCCCCCCCCCC` (stereo not given): the growth in the assay with NCI-H23 lung is 66.2%; in the assay with NCI-H226 lung, 76.7%; with NCI-H322M lung, 72.2%; in the assay with HOP-62 NSCLC it was 47.8%; in the assay with NCI-H460 lung, 63.4%; in the assay with HOP-92 NSCLC it was 56%. The growth with NCI-H522 lung is 66.1%; with A549/ATCC NSCLC, 74.3%; in the assay with 786-0 renal, 61%; with COLO 205 colon, 90%.

As to `O=C1CC(c2nc3ccccc3[nH]2)CN1C1CCCCC1` (stereo not given), the growth in the assay on NCI-H23 lung was 89.8%; in the assay on NCI-H226 lung, 95.4%; in the assay with NCI-H322M lung, 103%; in the assay with HOP-62 NSCLC, 94.9%; with NCI-H460 lung it was 109%; in the assay on HOP-92 NSCLC it was 91.3%. For the same compound, the growth in the assay with NCI-H522 lung was 89.3%; with A549/ATCC NSCLC it was 104%; with 786-0 renal, 110%; with COLO 205 colon, 102%.

For the compound `Oc1cccc(Nc2nccc(-c3ccc4ccccc4c3)n2)c1`, the growth is 33.2% in the assay on NCI-H23 lung; 70.8% in the assay on NCI-H226 lung; 46% in the assay with NCI-H322M lung; 27.2% in the assay on HOP-62 NSCLC; 16.1% with NCI-H460 lung; 63.5% with HOP-92 NSCLC. Moreover, the growth with NCI-H522 lung was 15.6%; in the assay with A549/ATCC NSCLC it was 30.7%; with 786-0 renal, 30.1%; in the assay on COLO 205 colon, 84.7%.

On to `c1ccc2c(Nc3cccc4ccccc34)cccc2c1`, for which the growth in the assay on NCI-H23 lung is 73.4%; in the assay on NCI-H226 lung, 72.3%; with NCI-H322M lung, 103%; with HOP-62 NSCLC it was 56.3%; in the assay with NCI-H460 lung it was 42.9%; with HOP-92 NSCLC it was 28.1%. In addition, the growth in the assay on NCI-H522 lung was 46.4%; in the assay with A549/ATCC NSCLC, 48.1%; in the assay on 786-0 renal, 81.2%; in the assay on COLO 205 colon it was 58.3%.

Regarding `COc1ccc(C(=O)/C=C/c2c[n+](=O)c3ccc(F)cc3n2[O-])cc1`, the growth was 98.7% with NCI-H23 lung; 102% with NCI-H226 lung; 118% in the assay with NCI-H322M lung; 104% in the assay with HOP-62 NSCLC; 119% with NCI-H460 lung; 85.7% in the assay on HOP-92 NSCLC. For the same compound, the growth is 109% in the assay with NCI-H522 lung, 108% in the assay on A549/ATCC NSCLC, 110% in the assay on 786-0 renal and 127% in the assay with COLO 205 colon.

With `COc1ccc(-c2nn(-c3ccccc3)cc2/C=C/C(=O)OCc2cn(-c3ccc(F)c(Cl)c3)nn2)cc1`, the growth was 72.6% in the assay on NCI-H23 lung; 80.5% in the assay with NCI-H226 lung; 92.1% in the assay with NCI-H322M lung; 78.5% with HOP-62 NSCLC; 96.7% in the assay on NCI-H460 lung; 101% in the assay with HOP-92 NSCLC. For the same compound, the growth with NCI-H522 lung is 65.2%; in the assay with A549/ATCC NSCLC, 92.1%; in the assay with 786-0 renal it was 101%; in the assay with COLO 205 colon, 104%.

The values are drawn from PubChem BioAssay (NCI).
